{
  "source": "PubChem BioAssay (NCATS)",
  "note": "Several values for one entry are separate records, joined by “and”; a condition that tells them apart may be missing. Equal entries are not always repeated. Inconclusive results are not listed. Unmarked numbers belong to inactive results. Activity calls are given as the source filed them. Calls follow the shape of the dose curve; as a rule, active = well fitted activation curve with a large enough effect; inconclusive = small, poorly fitted or top-dose-only effect; inactive = no such curve, though single readings can be large or run the other way. Potency is read from the fitted curve at half-maximal effect.",
  "data": [
    {"molecular_target": "Cellular tumor antigen p53 (Homo sapiens) (UniProt P04637)", "sequence (P04637 whole entry, looked up)": "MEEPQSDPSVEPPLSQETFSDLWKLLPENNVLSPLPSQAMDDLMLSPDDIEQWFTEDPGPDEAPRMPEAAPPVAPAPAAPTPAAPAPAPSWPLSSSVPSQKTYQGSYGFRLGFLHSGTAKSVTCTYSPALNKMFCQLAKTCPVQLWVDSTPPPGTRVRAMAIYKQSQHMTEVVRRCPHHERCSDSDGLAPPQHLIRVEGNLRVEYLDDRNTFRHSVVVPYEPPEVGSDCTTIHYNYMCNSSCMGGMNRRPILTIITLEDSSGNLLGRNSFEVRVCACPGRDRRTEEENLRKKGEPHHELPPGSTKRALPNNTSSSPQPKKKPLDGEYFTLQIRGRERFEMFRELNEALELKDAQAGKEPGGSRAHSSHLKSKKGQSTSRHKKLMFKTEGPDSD", "experiment": "Primary qHTS for small molecule compounds that upregulate eGFP-tagged delta133p53alpha (in N-terminal) cells. (AID 2060322); also: nearly all actives have a fitted effect of over 75% in size;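 as to activation: series mostly up to about 56 µM; 0% = DMSO vehicle and 100% = reference activator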", "settings": "NCI-H358 eGFP-delta133p53alpha fluorescence, 24 h; activation: active compounds read high", "summary_of_the_method": "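NCI-H358 cells pre-induced 24 h with 10 ng/ml doxycycline to express N-terminal eGFP-delta133p53alpha, then dosed 24 h at 37C without doxycycline; fixed, Hoechst-stained, GFP intensity by laser scanning cytometry, normalized to DMSO (0%) and 57.5 uM 5-azacytidine (100%).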", "values": [
      {"smiles": "CCOC(=O)[C@H](CCc1ccccc1)N[C@@H](C)C(=O)N1Cc2ccccc2C[C@H]1C(=O)O", "activation": "17.6%"},
      {"smiles": "CC12CCC(CC1)C(C)(C)O2", "activation": "-0.565%"},
      {"smiles": "COC(=O)c1cc(Cl)ccc1NS(=O)(=O)C(F)(F)F", "activation": "8.47%"},
      {"smiles": "CCCCCC(N)=O", "activation": "-17.5%"},
      {"smiles": "Cc1c(C(=O)NCCO)[n+](=O)c2ccccc2n1[O-]", "activation": "-11.7%"},
      {"smiles": "CC(NC(CCc1ccccc1)C(=O)O)C(=O)N1C(=O)N(C)CC1C(=O)O", "note": "(stereo unspecified)", "activation": "-13.4%"},
      {"smiles": "CC(C=CC1=C(C)CCCC1(C)C)=CC=CC(C)=CC(=O)O", "activation": "15.8% and -23.6%"},
      {"smiles": "CC(C)OC(=O)[C@H](C)N[P@](=O)(OC[C@H]1O[C@@H](n2ccc(=O)[nH]c2=O)[C@](C)(F)[C@H]1O)Oc1ccccc1", "activation": "15%"},
      {"smiles": "CCOC(=O)N1CCN([N+]([O-])=NOc2ccc([N+](=O)[O-])cc2C#N)CC1", "activation": "12.2%"},
      {"smiles": "O=C1CCCc2c(O)cccc21", "activation": "-14.1%"},
      {"smiles": "Nc1ccc([N+](=O)[O-])cc1O", "activation": "-7.53%"},
      {"smiles": "N[C@@H](CSSC[C@H](N)C(=O)O)C(=O)O", "activation": "24.3%"},
      {"smiles": "OC[C@H]1O[C@@H](n2cnc3c2NC=NC[C@@H]3O)C[C@H]1O", "activation": "-21%"},
      {"smiles": "C[C@@]12CCC[C@H]1[C@@H]1CC[C@H]3C[C@@H](O)CC[C@]3(C)[C@H]1CC2", "activation": "-12.6%"},
      {"smiles": "CCN(CC)CCOC(=O)C(c1ccccc1)c1ccccc1", "activation": "-8.47%"},
      {"smiles": "COC(=O)N[C@H](C(=O)N[C@@H](Cc1ccccc1)[C@@H](O)CN(Cc1ccc(-c2ccccn2)cc1)NC(=O)[C@@H](NC(=O)OC)C(C)(C)C)C(C)(C)C", "activation": "-2.82% and 23.4%"},
      {"smiles": "C[C@H](NCc1ccc(OCc2cccc(F)c2)cc1)C(N)=O", "Potency": "24.3 µM (active)"},
      {"smiles": "C/C=C/c1ccc(O)c(OC)c1", "activation": "-0.837%"},
      {"smiles": "O=C(O)Cn1cnnn1", "activation": "-6.21%"},
      {"smiles": "Oc1cccc2[nH]ccc12", "activation": "-5.08%"},
      {"smiles": "O=C(CCCl)NCCc1ccccc1", "activation": "-4.18%"},
      {"smiles": "COc1cc2c3cc1Oc1cc(ccc1O)C[C@@H]1c4c(cc(OC)c(O)c4Oc4ccc(cc4)C[C@@H]3N(C)CC2)CC[N+]1(C)C", "activation": "19.8%"},
      {"smiles": "COc1ccc(/C(C)=C/C(=O)O)c(OC)c1", "activation": "-10.7%"},
      {"smiles": "CC1(C)OC[C@@H](COC(=O)CCc2ccc(OC[C@@H](O)CNCCNC(=O)N3CCOCC3)cc2)O1", "activation": "10%"},
      {"smiles": "CCOC(=O)c1ccc(O)c(O)c1", "activation": "-23.2%"},
      {"smiles": "O=C(c1cc(O)c(O)c(O)c1)c1ccc(O)c(O)c1O", "activation": "23.2%"}
    ]}
  ]
}
